Consider nine compounds from PubChem BioAssay (EPA / NIEHS).

A short description of assay [1]: BSK_BT_PBMCCytotoxicity: PBMC Cytotoxicity Assessment in the BioMAP Diversity Plus: BT Assay (AID 2284225).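 Note: PBMC viability measured by Alamar Blue dye reduction fluorescence.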 The note with it: primary human B cells with PBMC. In short, it runs like this:
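Primary human co-culture of B cells and PBMC, pre-dosed 1 h then activated with SEB and TSST-1. Cytotoxicity is taken from Alamar Blue dye reduction, added for 6 h at the end of a 90 h incubation.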

Read-out in assay [2]: Secreted IgG (sIgG), gene 3500
Nature of the assay: BSK_BT_sIgG: BioMAP Diversity Plus: BT Assay for Secreted IgG (sIgG) Biomarker Activity (AID 2284226). To be noted: primary human B cells with PBMC. In short, it runs like this: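 In this multiplexed co-culture system, ELISA quantifies sIgG 24 h post-treatment. Endpoint analysis uses positive fitting direction, DMSO negative control.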

Read-out in assay [3]: Interleukin 6 (IL6), IL6 (gene 3569)
The experiment in a line: BSK_BT_xIL6: BioMAP Diversity Plus: BT Assay for Interleukin 6 (IL6) Biomarker Activity (AID 2284228). The note with it: primary human B cells with PBMC. In short, it runs like this:
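IL-6 secretion measured (Luminex xMAP) in human primary B cell + PBMC co-culture at 24 h of chemical exposure; DMSO served as negative control and activity baseline, with curves fitted for increase.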

Read-out in assay [4]: Interleukin 17A (IL17A), IL17A (gene 3605)
Nature of the assay: BSK_BT_xIL17A: BioMAP Diversity Plus: BT Assay for Interleukin 17A (IL17A) Biomarker Activity (AID 2284229). To be noted: primary human B cells with PBMC. A digest of the protocol: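 Human primary B cells plus PBMC, treated 24 h with chemicals; supernatant IL-17A quantified on Luminex xMAP beads. Gain of signal over DMSO control scored as activity.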

Assay [5] is described as follows: IUF_NPC1a_proliferation_area_72hr: Leibniz Research Institute for Environmental Medicine (IUF) 72-hour Neural Progenitor Cell Proliferation Area Assay (NPC1a) (AID 2284208). In short, it runs like this: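 Measured in 3D suspension: each well held one primary hNPC sphere grown with EGF and FGF at pH 7.2-7.6. Compound stayed on for 72 h, then area was imaged; spheres lacking growth factors defined reduced proliferation.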

Assay [6] can be described thus: IUF_NPC1_viability_72hr: Viability Assessment at 72 hours in the Leibniz Research Institute for Environmental Medicine (IUF) Neural Progenitor Cell Proliferation Assay (NPC1) (AID 2284209). A digest of the protocol:
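Three-day continuous exposure of human neural progenitor spheres under EGF/FGF-driven proliferation; cell viability scored by alamar blue signal versus DMSO.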

The nature of assay [7]: CCTE_Mundy_HCI_Cortical_Synap_Neur_Matur_NeuriteSpotCountPerNeuriteLength: CCTE's Synaptogenesis and Neurite Maturation Assay in rat cortical cells for Neurite Spot Count per Neurite Length, Mundy Lab (AID 2284210). In short, it runs like this: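 Read-out: synaptophysin puncta counted along MAP2-stained neurites, normalised to neurite length, by automated high-content imaging. Rat cortical cells; AraC DIV 5; chemical dosing DIV 7; termination DIV 12. DMSO baseline.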

Assay [8] in a line: CCTE_Mundy_HCI_Cortical_NOG_NeuriteLength: CCTE's Neurite Outgrowth Assay in rat cortical cells for Neurite Length, Mundy Lab (AID 2284213).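 For AC50: neurites imaged about 48 to 50 h after chemical exposure began.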 A digest of the protocol: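 First, rat primary cortical cells were plated and, 2 h later, given test chemical as a 1/10 dilution. Finally, βIII-tubulin immunostaining enabled automated imaging of neurite length.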
Assay [9] in a line: CCTE_Mundy_HCI_Cortical_Synap_Neur_Matur_NeuriteLength: CCTE's Synaptogenesis and Neurite Maturation Assay in rat cortical cells for Neurite Length, Mundy Lab (AID 2284214). In short, it runs like this: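 DMSO-normalised neurite length, from high-content imaging of anti-MAP2-stained rat cortical cells fixed at DIV 12. Glia were suppressed with AraC (DIV 5) before chemical exposure from DIV 7.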

A short description of assay [10]: CCTE_Mundy_HCI_Cortical_Synap_Neur_Matur_NeuriteSpotCountPerNeuron: CCTE's Synaptogenesis and Neurite Maturation Assay in rat cortical cells for Neurite Spot Count per Neuron Count, Mundy Lab (AID 2284215). In short, it runs like this:
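Developing rat cortical neurons, with glia suppressed by AraC, are exposed to chemicals from DIV 7 to DIV 12. Automated fluorescence imaging of MAP2-labelled neurites and synaptophysin puncta yields a count per neuron, normalised against DMSO wells.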

Assay [11] can be described thus: CCTE_Mundy_HCI_Cortical_Synap_Neur_Matur_SynapseCount: CCTE's Synaptogenesis and Neurite Maturation Assay in rat cortical cells for Synapse Count, Mundy Lab (AID 2284218). In short, it runs like this:
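Endpoint: synapses/neuron by HCI (synaptophysin puncta on MAP2-labelled neurites, Hoechst nuclei). Rat primary cortical cells, AraC DIV 5, dosed DIV 7, fixed DIV 12; DMSO negative control.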

A short description of assay [12]: CCTE_Mundy_HCI_hN2_NOG_NeuriteCount: CCTE's Neurite Outgrowth Assay in human hN2 cells for Neurite Count, Mundy Lab (AID 2284219; active = hit-call score of the fitted dose curve at least 0.9, where 1 is the maximum). In short, it runs like this: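 In this morphology assay, hNP1-derived neurons received test chemical 2 h post-plating and were fixed two days later in warm paraformaldehyde/sucrose containing Hoechst 33342. Neurites, labelled by rabbit anti-βIII-tubulin (1:800) and Alexa Fluor-488 (1:500), were counted automatically.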

A short description of assay [13]: CCTE_Mundy_HCI_hN2_NOG_NeuriteLength: CCTE's Neurite Outgrowth Assay in human hN2 cells for Neurite Length, Mundy Lab (AID 2284220; active = hit-call score of the fitted dose curve at least 0.9, where 1 is the maximum). A digest of the protocol:
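Read-out is neurite length from high-content imaging of βIII-tubulin/Alexa Fluor-488-labelled neurons, referenced to DMSO controls.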

The nature of assay [14]: CCTE_Mundy_HCI_hN2_NOG_NeuronCount: CCTE's Neurite Outgrowth Assay in human hN2 cells for Neuron Count, Mundy Lab (AID 2284221; active = hit-call score of the fitted dose curve at least 0.9, where 1 is the maximum). A digest of the protocol: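 Read-out is the number of betaIII-tubulin-positive neurons imaged by automated high-content analysis, with DMSO as negative control.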
A short description of assay [15]: CCTE_Mundy_HCI_Cortical_Synap_Neur_Matur_CellBodySpotCount: CCTE's Synaptogenesis and Neurite Maturation Assay in rat cortical cells for Cell Body Spot Count, Mundy Lab (AID 2284223). A digest of the protocol: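 Chemicals were applied to AraC-treated rat primary cortical cells at DIV 7 and measured at DIV 12. Fixed cells were labelled for MAP2, synaptophysin and nuclei, and high-content imaging gave cell body synaptophysin spot counts per neuron relative to DMSO.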

A short description of assay [16]: CCTE_Mundy_HCI_hNP1_Pro_ResponderAvgInten: CCTE's Proliferation Assay in human neuroprogenitor cells, Mundy Lab (AID 2284224; active = hit-call score of the fitted dose curve at least 0.9, where 1 is the maximum;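 note: human neural progenitor cells hNP1 derived from WA09 embryonic stem cells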). A digest of the protocol:
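Proliferation read as average intensity of BrdU-positive cells, imaged at 26.25 h post-dosing: chemical exposure started after 40–44 h culture, BrdU during final 4 h, paraformaldehyde fixation. Positive-direction fit relative to DMSO.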

Assay [17] is described as follows: CCTE_Mundy_HCI_Cortical_Synap_Neur_Matur_BPCount: CCTE's Synaptogenesis and Neurite Maturation Assay in rat cortical cells for Branch Point Count, Mundy Lab (AID 2284211). In short, it runs like this:
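In this multiplexed morphology assay, cortical cells from rat receive chemicals at DIV 7 and are fixed at DIV 12, then immunostained and imaged; branch points are counted, with DMSO as baseline.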

Assay [18] is described as follows: CCTE_Mundy_HCI_Cortical_NOG_NeuriteCount: CCTE's Neurite Outgrowth Assay in rat cortical cells for Neurite Count, Mundy Lab (AID 2284212).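 Note: cells fixed about two days after chemical exposure began.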 In short, it runs like this:
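Rat cortical primary cells; compound added 2 h post-plating, 1/10 dilution of working solution. Anti-betaIII-tubulin/AF488 ICC; ArrayScan neurite count vs DMSO.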

The nature of assay [19]: CCTE_Mundy_HCI_Cortical_Synap_Neur_Matur_NeuriteCount: CCTE's Synaptogenesis and Neurite Maturation Assay in rat cortical cells for Neurite Count, Mundy Lab (AID 2284222).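 Note: exposure from day 7 to day 12 in vitro with readout at day 12.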 A digest of the protocol:
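Chemical exposure runs DIV 7–12 in rat cortical cultures, glia suppressed by AraC at DIV 5; measurement is at DIV 12. Imaging-derived neurite counts are fitted against DMSO baseline.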

Where “and” joins values, the source holds several entries; their conditions need not be identical. Equal values may be shown once. Inconclusive results are not listed. Calls of active or inactive are those of the source. Rule for the calls, unless noted: active = hit-call score of the fitted dose curve at least 0.9, where 1 is the maximum; inactive = score below 0.9.

Take `OCCN1CN(CCO)CN(CCO)C1`: the AC50 (as a rule, the concentration at which the activity in the assay is half-maximal) in assay [1] was 30.2 µM (active); in assay [2] it was 29.2 µM (active); in [3] it was 33.6 µM (active). The result in assay [4] was inactive.

Take `O=C(CCCN1CCC(O)(c2ccc(Cl)cc2)CC1)c1ccc(F)cc1`: the compound was called inactive in [5], in assay [6] and in assay [15]. Further, the AC50 in [7] is 50 µM (active); in assay [8] it was 6.16 µM (active); in [9], 21.2 µM (active); in [10] it was 17.8 µM (active); in assay [11], 18.4 µM (active); in assay [12] it was 37.9 µM (active). In addition, the concentration at half-maximal activity (AC50) in [13] is 22.4 µM (active); in assay [14], 20.3 µM (active).

Take `Nc1ccn([C@@H]2O[C@H](CO)[C@@H](O)C2O)c(=O)n1` (stereo partly specified): the result in assay [7], in assay [12], in assay [13] and in [15] was inactive. For the same compound, the AC50 in assay [8] is 5.88 µM (active); in [9], 17.1 µM (active); in assay [10], 15.9 µM (active); in [11], 16 µM (active); in assay [14] it was 1.47 µM (active); in assay [16], 89.6 nM (active).

For `CCCCCCCCCCCCCCCCCC[N+](C)(C)Cc1ccccc1`, the AC50 is 4.83 µM (active) in assay [1], 0.66 µM (active) in [2], 6.37 µM (active) in assay [3] and 792 nM (active) in assay [4].

For `CC[N+](CC)(CC)Cc1ccccc1`, the result in [1], in assay [2], in assay [3] and in assay [4] was inactive.

For the compound `COc1cc(OC)nc(NC(=O)NS(=O)(=O)Nc2ccccc2C(=O)N(C)C)n1`, the outcome in assay [1], in [2], in assay [3] and in [4] was inactive.

As for `CN(Cc1cnc2nc(N)nc(N)c2n1)c1ccc(C(=O)N[C@@H](CCC(=O)O)C(=O)O)cc1`, the call in assay [7], in assay [18], in assay [8], in [10], in assay [11] and in [12] was inactive. The compound was called inactive in assay [13], in [14], in assay [19], in assay [15], in assay [1] and in assay [3]. For the same compound, the result in assay [4] was inactive. Further, the AC50 in assay [17] is 44.9 nM (active); in assay [9], 0.0328 µM (active); in assay [2], 662 nM (active) and 100 nM (active).

As for `C[C@]12CC[C@@H]3c4ccc(O)cc4CC[C@H]3[C@@H]1C[C@@H](O)[C@@H]2O`, the result in assay [1], in assay [2], in [3] and in assay [4] was inactive.

With `CCOC(=O)CN[C@@H](C(=O)N1CC[C@H]1C(=O)NCc1ccc(/C(N)=N/O)cc1)C1CCCCC1`, the outcome in [1], in assay [2], in assay [3] and in assay [4] was inactive.
